Inconclusive results are not listed. Activity calls are given as the source filed them. Unless noted, calls follow the shape of the full dose curve.
Legend:
[1] = Nuclear factor erythroid 2-related factor 2/antioxidant responsive element (Nrf2/ARE) small molecule agonists: qHTS cell viability counter screen in human keratinocytes (AID 1919968; active = well fitted curve in the direction sought with a large enough effect in the repeat runs; an effect the other way counts as inactive or inconclusive; also: nearly all actives have a fitted effect of over 55% in size; also: potency is read from the fitted curve at half-maximal effect)
Method in brief: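 HaCaT ARE reporter line, 1,500 cells/well; 5 h settle, 37 C/5% CO2; cpd in DMSO pinned; 23 h exposure; CellTiter-Fluor, 1 h; fluorescence.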

[2] = Nuclear factor erythroid 2-related factor 2/antioxidant responsive element (Nrf2/ARE) small molecule agonists: luciferase reporter gene qHTS assay in human keratinocytes (AID 1919969); also: nearly all actives have a fitted effect of over 35% in size; also: potency is read from the fitted curve at half-maximal effect
[3] = biological target: Gonadotropin-releasing hormone receptor (Homo sapiens) (UniProt P30968); test: Human gonadotropin-releasing hormone receptor (GnRHR) small molecule agonists, calcium flux assay in GnRHR-HEK293 cells (AID 1920063); also: nearly all actives have a fitted effect of over 35% in size
Chain of Gonadotropin-releasing hormone receptor (Homo sapiens) (P30968 whole entry, looked up): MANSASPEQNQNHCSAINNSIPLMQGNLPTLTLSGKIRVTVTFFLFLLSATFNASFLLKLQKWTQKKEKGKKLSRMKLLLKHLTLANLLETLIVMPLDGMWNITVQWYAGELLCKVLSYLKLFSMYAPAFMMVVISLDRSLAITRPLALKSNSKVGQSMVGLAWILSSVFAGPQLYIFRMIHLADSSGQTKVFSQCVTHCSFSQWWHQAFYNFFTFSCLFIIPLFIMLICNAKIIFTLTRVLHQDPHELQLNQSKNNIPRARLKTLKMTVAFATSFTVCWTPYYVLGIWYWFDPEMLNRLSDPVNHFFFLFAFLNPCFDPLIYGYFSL
Method in brief: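 GnRHR-HEK293, 1500 cells/well, 18 h 37 C/5% CO2; Ca dye 1 h 37 C; cpd pinned (DMSO), agonist mode; kinetic FL 480/540, 3 min, 1 s reads; 15 conc, n=3.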

[4] = biological target: KiSS-1 receptor (Homo sapiens) (UniProt Q969F8); test: Human kisspeptin (KISS1R) small molecule agonists, calcium flux assay in KISS1R-HEK293 cells (AID 1920064; active = well fitted curve in the direction sought with a large enough effect in the repeat runs; an effect the other way counts as inactive or inconclusive)
Chain of KiSS-1 receptor (Homo sapiens) (Q969F8 whole entry, looked up): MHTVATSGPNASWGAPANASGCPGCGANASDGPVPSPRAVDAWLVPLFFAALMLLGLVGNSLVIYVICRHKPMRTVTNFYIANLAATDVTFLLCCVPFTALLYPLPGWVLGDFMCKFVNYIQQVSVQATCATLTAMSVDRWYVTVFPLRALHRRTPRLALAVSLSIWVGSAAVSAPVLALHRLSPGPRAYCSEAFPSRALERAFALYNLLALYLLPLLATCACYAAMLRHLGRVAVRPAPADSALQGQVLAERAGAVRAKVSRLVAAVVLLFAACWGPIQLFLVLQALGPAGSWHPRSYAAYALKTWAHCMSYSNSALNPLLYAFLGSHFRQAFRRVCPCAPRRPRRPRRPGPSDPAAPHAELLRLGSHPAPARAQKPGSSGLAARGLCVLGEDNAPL
Method in brief: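 Stable human KISS1R HEK293 line; 18 h plating, 37 C/5% CO2; calcium dye 1 h 37 C; compound pin transfer; kinetic fluorescence Ex/Em 480/540, 3 min.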

[5] = G protein-coupled receptor (GPCR) small molecule agonists, calcium flux assay: HEK293 wild type cell line counter screen (AID 1920065)
Method in brief: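 Kinetic fluorescence at Ex/Em 480/540, recorded every second over 3 min, served as the read-out after compound addition. Each compound was tested at 15 concentrations in triplicate on cells pre-loaded with calcium dye for 1 h.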

[6] = p53 small molecule agonists, cell-based qHTS assay with human liver microsomes (AID 1963577);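 also: p53 response element beta-lactamase reporter cells with liver microsomes plus NADPH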
Method in brief: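 With metabolic activation: human liver microsomes (0.5 mg/mL final) plus NADPH (0.5 mg/mL final) added alongside compounds to p53RE-bla cells; 16 h 37 C exposure; beta-lactamase read by LiveBLAzer fluorescence.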

[7] = p53 small molecule agonists, cell-based qHTS assay with rat liver microsomes (AID 1963578)
Method in brief: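 Metabolic activation by rat liver microsomes and NADPH, each 0.5 mg/mL final, added right after compounds to p53RE-bla reporter cells (4,000/well, plated 5 h earlier). 16 h at 37 C, then LiveBLAzer substrate for 2 h at room temperature in the dark; fluorescence read-out.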

[8] = p53 small molecule agonists, cell-based qHTS assay with rat liver microsomes: qHTS cell viability counter screen (AID 1963580); also: nearly all actives have a fitted effect of over 45% in size; also: potency is read from the fitted curve at half-maximal effect
Method in brief: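 Intracellular ATP, by CellTiter-Glo luminescence, defines viability. HCT-116 p53RE-bla cells, 4,000 per well, were compound-treated in the presence of rat liver microsomes and NADPH for 16 h at 37 C.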

[9] = p53 small molecule agonists, cell-based qHTS assay: qHTS cell viability counter screen (AID 1963581); also: nearly all actives have a fitted effect of over 45% in size; also: potency is read from the fitted curve at half-maximal effect
Method in brief: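 HCT-116 p53RE-bla cells, 4,000/well, plated 5 h before compound pin transfer; 16 h at 37 C; bla substrate 2 h RT; then CellTiter-Glo, 30 min RT, luminescence.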

[10] = biological target: 5-hydroxytryptamine receptor 2A (Homo sapiens) (UniProt P28223); test: 5-hydroxytryptamine receptor 2A (HTR2A) small molecule antagonists, cell-based qHTS assay (AID 1963586); also: nearly all actives have a fitted effect of over 45% in size; also: potency is read from the fitted curve at half-maximal effect
Chain of 5-hydroxytryptamine receptor 2A (Homo sapiens) (P28223 whole entry, looked up): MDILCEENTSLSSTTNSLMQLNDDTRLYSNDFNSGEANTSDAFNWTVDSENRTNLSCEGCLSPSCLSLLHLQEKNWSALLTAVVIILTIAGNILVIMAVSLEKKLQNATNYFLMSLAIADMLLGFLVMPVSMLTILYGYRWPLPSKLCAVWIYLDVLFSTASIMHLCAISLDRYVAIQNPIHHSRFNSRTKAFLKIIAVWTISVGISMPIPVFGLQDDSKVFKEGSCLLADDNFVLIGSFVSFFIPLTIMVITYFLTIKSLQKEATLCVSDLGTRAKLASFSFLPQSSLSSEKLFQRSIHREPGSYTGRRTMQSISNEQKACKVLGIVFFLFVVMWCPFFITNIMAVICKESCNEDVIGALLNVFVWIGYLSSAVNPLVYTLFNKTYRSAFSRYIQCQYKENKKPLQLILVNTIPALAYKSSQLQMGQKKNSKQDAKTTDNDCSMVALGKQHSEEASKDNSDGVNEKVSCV
Method in brief: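 Antagonist-mode intracellular calcium assay: DOI (4 nM) added after 5 min compound pre-incubation at room temperature to dye-loaded HTR2A-CHO cells. Fluorescence followed for 3 min, sampled every second.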

[11] = biological target: Muscarinic acetylcholine receptor M1 (Homo sapiens) (UniProt P11229); test: Cholinergic receptor muscarinic 1 (CHRM1) small molecule antagonists, cell-based qHTS assay (AID 1963588); also: nearly all actives have a fitted effect of over 40% in size; also: potency is read from the fitted curve at half-maximal effect
Chain of Muscarinic acetylcholine receptor M1 (Homo sapiens) (P11229 whole entry, looked up): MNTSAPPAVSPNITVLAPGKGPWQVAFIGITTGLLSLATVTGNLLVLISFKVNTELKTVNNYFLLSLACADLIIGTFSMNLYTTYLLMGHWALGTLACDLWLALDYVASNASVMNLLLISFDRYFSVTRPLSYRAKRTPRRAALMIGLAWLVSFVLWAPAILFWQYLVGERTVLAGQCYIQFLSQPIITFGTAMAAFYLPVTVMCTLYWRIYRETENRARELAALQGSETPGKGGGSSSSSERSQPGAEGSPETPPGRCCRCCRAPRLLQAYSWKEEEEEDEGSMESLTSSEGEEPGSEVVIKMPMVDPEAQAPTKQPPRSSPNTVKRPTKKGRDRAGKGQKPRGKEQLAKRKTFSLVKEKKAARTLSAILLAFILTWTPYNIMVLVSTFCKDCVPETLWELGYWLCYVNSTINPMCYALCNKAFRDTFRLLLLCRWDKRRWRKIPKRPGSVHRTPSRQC
Method in brief: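 CHRM1-CHO calcium-flux assay, antagonist mode. Cells were seeded 18 h, dye-loaded 1 h at 37 C and given compound for 5 min at RT, then acetylcholine was added at 50nM. FDSS fluorescence was read 3 min; 15 concentrations, three runs.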

[12] = biological target: Muscarinic acetylcholine receptor M1 (Homo sapiens) (UniProt P11229); test: Cholinergic receptor muscarinic 1 (CHRM1) small molecule agonists, cell-based qHTS assay (AID 1963589); also: nearly all actives have a fitted effect of over 35% in size
Method in brief: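 Human M1 in stable CHO line; 18 h plating, 1 h dye load 37 C; cpd added (agonist mode); Ca2+ fluorescence kinetic read, 1 s intervals; 15 conc, 3 runs.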

[13] = biological target: Beta-2 adrenergic receptor (Homo sapiens) (UniProt P07550); test: Adrenergic beta2 receptor (ADRB2) small molecule antagonists, cell-based qHTS assay (AID 1963592); also: series mostly up to about 92 µM; nearly all actives have a fitted effect of over 50% in size
Chain of Beta-2 adrenergic receptor (Homo sapiens) (P07550 whole entry, looked up): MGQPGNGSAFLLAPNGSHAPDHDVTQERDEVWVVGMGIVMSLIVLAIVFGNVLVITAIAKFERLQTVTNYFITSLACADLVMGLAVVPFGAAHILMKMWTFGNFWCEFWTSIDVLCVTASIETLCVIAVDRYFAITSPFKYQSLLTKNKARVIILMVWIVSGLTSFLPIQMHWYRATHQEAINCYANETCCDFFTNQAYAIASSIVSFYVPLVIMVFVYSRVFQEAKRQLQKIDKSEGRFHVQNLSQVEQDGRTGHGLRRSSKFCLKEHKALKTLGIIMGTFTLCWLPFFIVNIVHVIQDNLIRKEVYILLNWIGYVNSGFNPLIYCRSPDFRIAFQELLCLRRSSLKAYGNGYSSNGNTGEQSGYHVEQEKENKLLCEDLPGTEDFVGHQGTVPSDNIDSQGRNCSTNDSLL
Method in brief: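 Cells (CHO, stable ADRB2 overexpression) incubated 18-20hr at 37C; compounds added from DMSO; agonist mix (1nM isoproterenol, 100uM IBMX, 25uM Ro-20-1724) added; 0.5hr RT; d2-cAMP and anti-cAMP-cryptate added; 1hr RT; 665/615 nm read.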

[14] = biological target: D(2) dopamine receptor (Homo sapiens) (UniProt P14416); test: Dopamine D2 receptor (DRD2) small molecule agonists, cell-based qHTS assay (AID 1963594); also: nearly all actives have a fitted effect of over 35% in size
Chain of D(2) dopamine receptor (Homo sapiens) (P14416 whole entry, looked up): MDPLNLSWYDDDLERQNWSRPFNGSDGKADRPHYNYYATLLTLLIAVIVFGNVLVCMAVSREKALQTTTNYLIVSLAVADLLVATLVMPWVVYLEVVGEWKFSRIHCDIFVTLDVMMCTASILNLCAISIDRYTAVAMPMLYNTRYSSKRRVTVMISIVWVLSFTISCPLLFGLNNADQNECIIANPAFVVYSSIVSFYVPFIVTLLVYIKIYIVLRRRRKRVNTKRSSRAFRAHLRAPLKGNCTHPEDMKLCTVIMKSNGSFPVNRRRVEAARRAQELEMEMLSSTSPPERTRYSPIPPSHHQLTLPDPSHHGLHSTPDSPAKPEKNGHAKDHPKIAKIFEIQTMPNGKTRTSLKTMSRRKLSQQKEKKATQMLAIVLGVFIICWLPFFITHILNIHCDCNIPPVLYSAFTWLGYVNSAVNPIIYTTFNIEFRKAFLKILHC
Method in brief: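 cAMP accumulation in DRD2-HEK293 cells measured by HTRF after 1 h detection; compounds added 10 min before NKH477 (200nM […]) forskolin-analogue stimulation, 30 min at room temperature, with Ro20-1724 present at 0.1 mM final.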

[15] = p53 small molecule agonists, cell-based qHTS assay (AID 1963582; active = well fitted activation curve with a large enough effect in the signal ratio in the repeat runs, not every such curve was filed as active; the % refers to the signal ratio)
Method in brief: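 Reporter line: p53RE-bla. Pre-incubation 5 h, 37 C, 5% CO2; compound (DMSO, pin tool) 16 h, 37 C; B/G FRET substrate 2 h RT; fluorescence intensity read.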

[16] = biological target: 5-hydroxytryptamine receptor 2A (Homo sapiens) (UniProt P28223); test: 5-hydroxytryptamine receptor 2A (HTR2A) small molecule agonists, cell-based qHTS assay (AID 1963587); also: nearly all actives have a fitted effect of over 30% in size; also: potency is read from the fitted curve at half-maximal effect
Method in brief: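 Kinetic calcium-flux fluorescence (2 min, 1 sec intervals) after compound addition in agonist mode. HTR2A-CHO cells were cultured 18 h, then dye-loaded 1 h at 37 C.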

[17] = cAMP Responsive Elements (CRE) small molecule agonists, cell-based qHTS assay (AID 1963590)
Method in brief: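 HEK 293T CRE-bla, 2,000 cells/well, 18 h preincubation 37 C/5% CO2; cpds (DMSO) pinned, 3 h; LiveBLAzer B/G FRET substrate, 2 h RT.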

[18] = cAMP Responsive Elements (CRE) small molecule antagonists, cell-based qHTS assay (AID 1963591; active = well fitted inhibition curve with a large enough effect in the signal ratio in the repeat runs, not every such curve was filed as active; the % refers to the signal ratio; also: potency is read from the fitted curve at half-maximal effect)
Method in brief: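 Beta-lactamase reporter read by FRET substrate (LiveBLAzer B/G) after 2 h at room temperature. CRE-bla HEK293T cells had received compound plus 0.25 uM (final) NKH477 for 3 h at 37 °C.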

[19] = biological target: D(2) dopamine receptor (Homo sapiens) (UniProt P14416); test: Dopamine D2 receptor (DRD2) small molecule antagonists, cell-based qHTS assay (AID 1963595; active = well fitted inhibition curve with a large enough effect in the signal ratio in the repeat runs, with a control signal flat; the % refers to the signal ratio)
Method in brief: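 Readout: HTRF cAMP, cAMP-d2 competing with cellular cAMP for anti-cAMP cryptate, read after 1 h. Cells: DRD2-HEK293. Conditions: 0.1 mM Ro20-1724, 12 nM quinpirole, 200 nM NKH477, 30 min RT.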

[20] = p53 small molecule agonists, cell-based qHTS assay with human liver microsomes: qHTS cell viability counter screen (AID 1963579); also: nearly all actives have a fitted effect of over 45% in size; also: potency is read from the fitted curve at half-maximal effect
Method in brief: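 Metabolic activation used human liver microsomes and NADPH, both 0.5 mg/mL final, over 16 hours at 37 C on p53RE-bla cells (4,000/well). Cytotoxicity measured by CellTiter-Glo luminescence, 30 min at room temperature.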

Measured: Potency

O=[N+]([O-])c1cc(C(F)(F)F)c(Cl)c([N+](=O)[O-])c1Cl
inactive: [3] | [4] | [5] | [6] | [7] | [10] | [11] | [12] | [13] | [14]
active: [1] 24.3 µM | [2] 9.69 µM | [8] 36.3 µM | [9] 16.2 µM

OC(c1ccccc1)(c1ccccc1)C1CCNCC1
inactive: [1] | [2] | [3] | [4] | [5] | [6] | [7] | [8] | [9] | [15] | [16] | [12] | [17] | [18] | [13] | [14] | [19]

O=C(Nc1ccc2[nH]ccc2c1)c1cc2cc(F)ccc2n1Cc1cccc(F)c1
active: [1] 24.3 µM | [18] 61.1 µM
inactive: [2] | [3] | [4] | [5] | [6] | [7] | [8] | [10] | [16] | [11] | [17] | [13] | [14] | [19]

Cc1nc2ccccc2c(=O)n1-c1ccccc1Cl
inactive: [1] | [2] | [3] | [4] | [5] | [6] | [7] | [8] | [9] | [10] | [16] | [11] | [12] | [17] | [18] | [13] | [14] | [19]

CCCSC(=O)N(CCC)CCC
inactive: [1] | [2] | [3] | [4] | [5] | [6] | [7] | [20] | [9] | [15] | [16] | [11] | [12] | [17] | [18] | [13] | [14] | [19]

O=C(Cl)c1ccccc1F
inactive: [1] | [2] | [3] | [4] | [5] | [6] | [7] | [8] | [9] | [15] | [10] | [16] | [12] | [17] | [18] | [13] | [14] | [19]

O=C(O)c1cc[c]([Hg][Cl])cc1
active: [1] 48.6 µM | [2] 21.7 µM
inactive: [3] | [4] | [5] | [6] | [7] | [8] | [9] | [15] | [10] | [16] | [11] | [12] | [14]

CC(Cc1ccc(C(C)(C)C)cc1)CN1C[C@@H](C)O[C@@H](C)C1 (some centres undefined)
active: [2] 61.1 µM | [11] 37.5 µM
inactive: [1] | [3] | [4] | [5] | [6] | [7] | [8] | [9] | [15] | [16] | [12] | [17] | [18] | [13] | [14]

O=NN1CCN(N=O)CC1
inactive: [1] | [2] | [3] | [4] | [5] | [6] | [7] | [8] | [9] | [15] | [10] | [16] | [17] | [18] | [13] | [14] | [19]

O=C(NC(=O)c1c(F)cccc1F)Nc1ccc(Oc2ccc(C(F)(F)F)cc2Cl)cc1F
inactive: [1] | [2] | [3] | [4] | [5] | [6] | [7] | [8] | [9] | [11] | [12] | [13] | [14]

COC(=O)C1(O)c2ccccc2-c2ccccc21
inactive: [1] | [2] | [3] | [4] | [5] | [6] | [7] | [8] | [15] | [16] | [12] | [17] | [18] | [13] | [14] | [19]

Oc1ccc(C2(c3ccc(O)cc3)c3ccccc3-c3ccccc32)cc1
inactive: [3] | [4] | [5] | [6] | [7] | [11] | [12] | [13] | [14]
active: [1] 30.6 µM | [2] 0.969 µM | [20] 32.4 µM | [9] 45.8 µM

Cc1cc(C(C)(C)c2ccc(O)c(C)c2)ccc1O
active: [1] 58.2 µM | [10] 35.7 µM | [16] 52.3 µM
inactive: [2] | [3] | [4] | [5] | [6] | [7] | [8] | [9] | [11] | [12] | [13] | [14] | [19]

O=C1C(Cl)C(CCl)CN1c1cccc(C(F)(F)F)c1 (centres undefined)
inactive: [1] | [2] | [3] | [4] | [5] | [7] | [20] | [8] | [9] | [15] | [10] | [11] | [12] | [13] | [14] | [19]
